Screens: PubChem BioAssay, National Center for Advancing Translational Sciences (NCATS)
Only some compounds are listed: those with a hit (about 19% of all), similar ones and a draw of the others.
TDP1 cell CPT – growth inhibition of DT40 Tdp1-/-;hTDP1 cells with camptothecin (screen for TDP1 inhibitors); 12% of 420,000 active; AID 686979; chicken DT40 Tdp1-/-;hTDP1 cells + 20 nM CPT, ATP luminescence, 48 h; Potency, µM (series often up to 46.2 µM), usual class: inhibitors; further: nearly all actives have a fitted effect of over 55% in size
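Cell growth measured by CellTiter-Glo luminescence after a minimum 48 h, 37 C compound exposure with 20 nM CPT in Tdp1-knockout DT40 cells stably expressing hTDP1, seeded 400/well; qHTS titration format.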
HT1080 IDH1KD tx – kills HT-1080 cells with IDH1 knockdown | HT-1080 IDH1 knockdown viability, ATP luminescence, 48 h | Potency, µM (top dose mostly 46.1 µM), usual class: cytotoxic | 2% of 360,000 active
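Using the IDH1-knockdown HT-1080 line run in the same batch and compound series as the NT line, viability after 48 h at 37 °C was determined by CellTiter-Glo luminescence and expressed as % activity.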
HT1080-NT tox – kills 2HG-producing HT-1080-NT fibrosarcoma cells | HT-1080-NT fibrosarcoma viability, CellTiter-Glo ATP luminescence, 48 h | 1.6% of 360,000 active | Potency, µM (doses to about 46.1 µM), actives largely listed as cytotoxic | AID 686970;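 further: NT is the 2HG producing partner of a matched IDH1 knockdown line; nearly all actives have a fitted effect of over 55% in size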
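Read-out is CellTiter-Glo luminescence after 10 minutes at room temperature, following 48 hours' compound treatment of HT-1080-NT cells (750 cells/well, RPMI, 5% FBS, 37 degrees C).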
IL1B secr inh – inflammasome signaling inhibition, IL-1 beta readout | 4.7% of 360,000 active | activity change, % at 57.5 µM | THP-1 LPS/ATP IL-1B secretion, AlphaLISA, 16 h; stronger effect = lower value; in the data active means activity change below about -50%; inconclusive means mostly about -30% to -49%
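Secreted IL-1B measured by AlphaLISA bead assay after 16 h compound exposure of THP-1 cells; compounds (final up to 57.5 uM) added 1 h before LPS (250 ng/mL) and ATP (1.25 mM) stimulation; lower signal means less secretion.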
TDP1 cell noCPT – qHTS for Inhibitors of human tyrosyl-DNA phosphodiesterase 1 (TDP1): qHTS in cells in absence of CPT; DT40 Tdp1-/- hTDP1 cells, no CPT, ATP luminescence, 48 h; Potency, µM (top dose mostly 46.2 µM), actives largely listed as inhibitors; 15% of 420,000 active; further: nearly all actives have a fitted effect of over 55% in size
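Readout: luminescence from CellTiter-Glo after 30 min in the dark at RT. Cells: DT40 Tdp1-/- with stable hTDP1, 400/well. Exposure: compounds alone, ≥48 hr, 37 °C.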
A number is an active result; [ ] = another dose, or the depositor's remark. Unless noted, the call rests on the fitted dose curve; in most records, active means well fitted curve in the direction sought with a large enough effect; inconclusive means small, poorly fitted or top-dose-only effect, or another doubt; inactive means no such curve, though single readings can be large; an effect the other way counts as inactive or inconclusive.

Cc1ccc(NC2=NCC(=O)N2C2CCCC2)c(C)c1 was read as TDP1 cell CPT inactive, HT1080 IDH1KD tx inactive[9.24 µM], HT1080-NT tox inactive, IL1B secr inh inactive and TDP1 cell noCPT inconclusive.
COC(=O)C1CCN(C(=O)c2cc(S(=O)(=O)N3CCCCC3)ccc2Cl)CC1 was read as TDP1 cell CPT inconclusive, HT1080 IDH1KD tx inactive, HT1080-NT tox inactive, IL1B secr inh inactive and TDP1 cell noCPT inconclusive.
Screening Nc1cccc(CP(=O)(c2ccccc2)c2ccccc2)c1 returned TDP1 cell CPT inactive, HT1080 IDH1KD tx inactive, HT1080-NT tox inactive, IL1B secr inh inactive and TDP1 cell noCPT inactive.
Screening COc1ccc(-n2c(=O)c3c4c(sc3n(Cc3ccc(F)cc3)c2=O)CN(C(C)=O)CC4)c(OC)c1 returned TDP1 cell CPT 21µM and TDP1 cell noCPT 13µM.
For COc1ccc(N2CCN(c3oc(COc4ccc(Cl)cc4Cl)nc3C#N)CC2)cc1 the results were TDP1 cell CPT inconclusive, HT1080 IDH1KD tx inactive, HT1080-NT tox inactive, IL1B secr inh inactive and TDP1 cell noCPT 9.2µM.
For CCN(Cc1ccccc1)S(=O)(=O)c1ccc(C(=O)N(CCCN(C)C)c2nc3ccc(F)cc3s2)cc1 the results were TDP1 cell CPT inconclusive, HT1080 IDH1KD tx inconclusive, HT1080-NT tox inconclusive, IL1B secr inh -101 and TDP1 cell noCPT inactive.
`CCOC1=C2[C@@H](CN(S(=O)(=O)c3ccc(C)cc3)[C@H]2c2ccccc2Cl)[C@H]2C(=O)N(C)C(=O)[C@H]2C1` gave TDP1 cell CPT 26µM, HT1080 IDH1KD tx inactive, HT1080-NT tox inactive, IL1B secr inh inactive and TDP1 cell noCPT 16µM.
Screening CCCNC(=O)C(Cc1ccc(I)cc1)NC(=O)c1ccc2ccccc2n1 (stereo not drawn) returned TDP1 cell CPT inconclusive, HT1080 IDH1KD tx inactive, HT1080-NT tox inactive, IL1B secr inh inactive and TDP1 cell noCPT 21µM.
`N#Cc1ccc(-c2csc(NC(=O)C3CC3)n2)cc1` gave TDP1 cell CPT 0.73µM, HT1080 IDH1KD tx inactive, HT1080-NT tox inactive, IL1B secr inh inactive and TDP1 cell noCPT 0.37µM.
For Cc1cc(C)cc(-c2nnc(SCC(=O)NCC3CCCO3)o2)c1 (stereo not drawn) the results were TDP1 cell CPT inactive, HT1080 IDH1KD tx inactive, HT1080-NT tox inactive, IL1B secr inh inactive and TDP1 cell noCPT inactive.
`N=C(N)Sc1nc(N2CCCCC2)nc(N2CCCCC2)n1` gave TDP1 cell CPT inactive, HT1080 IDH1KD tx inactive, HT1080-NT tox inactive, IL1B secr inh inactive and TDP1 cell noCPT inactive.
For O=C(Nc1ccccc1C(=O)O)c1ccc(NC(=O)c2ccc(Br)o2)cc1 the results were TDP1 cell CPT inconclusive, HT1080 IDH1KD tx inconclusive, HT1080-NT tox inactive, IL1B secr inh inactive and TDP1 cell noCPT inconclusive.
CCN(CC(=O)Nc1c(F)cccc1F)C(=O)c1ccc(S(=O)(=O)N2CCC(C)CC2)cc1 was read as TDP1 cell CPT inactive, HT1080 IDH1KD tx inactive, HT1080-NT tox inactive, IL1B secr inh inactive and TDP1 cell noCPT inactive.
For Oc1ccc(/C=C/c2ccnc3ccccc23)cc1 the results were TDP1 cell CPT 18µM, HT1080 IDH1KD tx inconclusive, HT1080-NT tox inconclusive, IL1B secr inh -62 and TDP1 cell noCPT 12µM.
Screening O=C(/C=C/c1ccccc1)NCC(=O)N/N=C/c1cccs1 returned TDP1 cell CPT inactive, HT1080 IDH1KD tx inactive, HT1080-NT tox inactive, IL1B secr inh inactive and TDP1 cell noCPT inactive.
For O=C(NC(=S)Nc1ccc(S(=O)(=O)Nc2nccs2)cc1)c1cccc(F)c1 the results were TDP1 cell CPT inactive, HT1080 IDH1KD tx inactive, HT1080-NT tox inactive, IL1B secr inh inactive and TDP1 cell noCPT inactive.
`Cc1ccc(CN(Cc2ccco2)C(=O)COc2c(C)cc(C)cc2C)cc1` gave TDP1 cell CPT 23.1µM and TDP1 cell noCPT 9.2µM.
CCOc1cc(-c2nc(-c3ccc(-c4ccc(OC)cc4)nc3OC)no2)cc(OCC)c1OCC was read as TDP1 cell CPT 18.4µM and TDP1 cell noCPT 10.3µM.
Screening c1ccc(SC23CCCCN(CCC2)C32OCCO2)cc1 (stereo not drawn) returned TDP1 cell CPT inactive, HT1080 IDH1KD tx inactive, HT1080-NT tox inactive, IL1B secr inh inactive and TDP1 cell noCPT inactive.
Screening CCOC(=O)N1CCC(NCCNC(=O)c2cccc(F)c2)CC1 returned TDP1 cell CPT inactive, HT1080 IDH1KD tx inactive, HT1080-NT tox inactive, IL1B secr inh inactive and TDP1 cell noCPT inactive.
Screening COc1ccccc1-c1noc(-c2ccc(N3CCN(c4ccccc4)CC3)c([N+](=O)[O-])c2)n1 returned TDP1 cell CPT 23µM and TDP1 cell noCPT 13µM.
`O=C(CSC1=NCCN1)C1COc2ccccc2O1` (stereo not drawn) gave TDP1 cell CPT 18µM, HT1080 IDH1KD tx inconclusive, HT1080-NT tox inactive, IL1B secr inh inactive and TDP1 cell noCPT inconclusive.
For Cc1cc(C)cc(-n2nnnc2SCC(=O)Nc2cccc(NC(=O)c3ccco3)c2)c1 the results were TDP1 cell CPT inconclusive, HT1080 IDH1KD tx inactive, HT1080-NT tox inactive, IL1B secr inh -51.8 and TDP1 cell noCPT inconclusive.
`CCOC(=O)C1CCN(C(=O)CCc2nnc3ccc(N4CCC(C)CC4)nn23)CC1` gave TDP1 cell CPT 18µM, HT1080 IDH1KD tx inactive, HT1080-NT tox inactive, IL1B secr inh inactive and TDP1 cell noCPT inconclusive.
CCC(Sc1nc2n[nH]c(C)c2c(=N)n1-c1cc(Cl)ccc1C)C(=O)N1CCOCC1 (stereo not drawn) was read as TDP1 cell CPT inconclusive, HT1080 IDH1KD tx inconclusive, HT1080-NT tox inactive, IL1B secr inh inactive and TDP1 cell noCPT 12µM.
`CC1C(=O)N2CCCc3cc(NC(=O)C(=O)NCc4cccnc4)cc1c32` (stereo not drawn) gave TDP1 cell CPT inactive, HT1080 IDH1KD tx inactive, HT1080-NT tox inactive, IL1B secr inh inactive and TDP1 cell noCPT inactive.
O=C(O)Cn1nc(C(F)(F)F)c2c1CCC2 was read as TDP1 cell CPT inactive, HT1080 IDH1KD tx inactive, HT1080-NT tox inactive, IL1B secr inh inactive and TDP1 cell noCPT inactive.
`CC(=O)N1CCCc2ccc(NC(=O)c3ccc(OC(C)C)cc3)cc21` gave TDP1 cell CPT inconclusive and TDP1 cell noCPT 16.4µM.
For CCCCN(C(=O)c1ccc(S(=O)(=O)N(C)C)cc1)c1nc2ccccc2s1 the results were TDP1 cell CPT inactive, HT1080 IDH1KD tx inactive, HT1080-NT tox inactive, IL1B secr inh inactive and TDP1 cell noCPT inactive.
Cc1cc2nc(CN(C)C(=O)C3CCC(=O)N(C4CCCC4)C3)[nH]c2cc1C (stereo not drawn) was read as TDP1 cell CPT inactive, HT1080 IDH1KD tx inactive, HT1080-NT tox inactive, IL1B secr inh inactive and TDP1 cell noCPT inactive.
Screening CCN(CC)S(=O)(=O)c1ccc(N2CCOCC2)c(NC(=O)c2ccc(C#N)cc2)c1 returned TDP1 cell CPT inactive, HT1080 IDH1KD tx inactive, HT1080-NT tox inactive, IL1B secr inh inactive and TDP1 cell noCPT inactive.
Screening O=C(c1cnsn1)N1CCOc2ccc(CN3CCOCC3)cc2C1 returned TDP1 cell CPT inactive[9.04 µM] and TDP1 cell noCPT inactive.
